The target in experiment [1] is Retinoic acid receptor RXR-alpha (Homo sapiens) (UniProt P19793). As to the kind of experiment: qHTS assay to identify small molecule agonists of the RXR signaling pathway (AID 1159527; calls by dose curve; further: nearly all actives have a fitted effect of over 35% in size; further: potency means the concentration at half of the fitted maximal effect). In outline:
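qHTS of the Tox21 10K library in GeneBLAzer RXR-alpha HEK 293T cells carrying a beta-lactamase reporter […]; 16 hr treatment, 9-cis retinoic acid as agonist control, FRET read-out.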

Experiment [2] in a line: qHTS assay to identify small molecule agonists of the RXR signaling pathway - cell viability counter screen (AID 1159529). Further: nearly all actives have a fitted effect of over 50% in size. Further: potency means the concentration at half of the fitted maximal effect. In outline: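 Cell viability is measured by CellTiter-Glo luminescence, 30 min at room temperature, in wells already read for beta-lactamase. Engineered HEK 293T cells (RXR-alpha-UAS-bla) are dosed 16 hr at 37 C. Tetraoctyl ammonium bromide serves as positive control.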
For orientation: qHTS replaces the single test concentration by a dilution series.

A short description of experiment [3]: qHTS assay to identify small molecule antagonists of the retinoid acid receptor (RAR) signaling pathway - cell viability counter screen (AID 1159551). Further: nearly all actives have a fitted effect of over 35% in size. An outline of the steps: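 C3RL4 RARE-luciferase line; cpds + retinol 1 uM final, 6 h, 37 C/5% CO2; CellTiter-Glo ATP luminescence, 30 min RT.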
The nature of experiment [4]: qHTS assay to identify small molecule antagonists of the retinoic acid receptor (RAR) signaling pathway (AID 1159552; further: nearly all actives have a fitted effect of over 50% in size). In outline: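 Quantitative HTS in C3RL4 RARE-luciferase reporter cells. Compounds were added with 1 uM (final) retinol; luminescence was read after 6 hr.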
A short description of experiment [5]: qHTS assay to identify small molecule agonists of the retinoic acid receptor (RAR) signaling pathway (AID 1159553). An outline of the steps: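 RARE-luc C3RL4 cells; overnight attachment 37 C/5% CO2; compound (DMSO) 6 hr; luciferase reagent, 30 min RT; luminescence read-out.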

Each structure is given as a SMILES string. “And” between values parts separate entries of the source, which are not always exact repeats. Equal entries are not always repeated. Inconclusive results are not listed. The source holds several records for some structures; these can differ, active in one and inactive in another. The source made the active and inactive calls. Unless noted, the call rests on the fitted dose curve; in most records, active means well fitted curve in the direction sought with a large enough effect in the repeat runs; inconclusive means weak or mixed curves; inactive means no such curve, though single readings can be large; an effect the other way counts as inactive or inconclusive.

Sequence of Retinoic acid receptor RXR-alpha (Homo sapiens) (P19793 whole entry, looked up): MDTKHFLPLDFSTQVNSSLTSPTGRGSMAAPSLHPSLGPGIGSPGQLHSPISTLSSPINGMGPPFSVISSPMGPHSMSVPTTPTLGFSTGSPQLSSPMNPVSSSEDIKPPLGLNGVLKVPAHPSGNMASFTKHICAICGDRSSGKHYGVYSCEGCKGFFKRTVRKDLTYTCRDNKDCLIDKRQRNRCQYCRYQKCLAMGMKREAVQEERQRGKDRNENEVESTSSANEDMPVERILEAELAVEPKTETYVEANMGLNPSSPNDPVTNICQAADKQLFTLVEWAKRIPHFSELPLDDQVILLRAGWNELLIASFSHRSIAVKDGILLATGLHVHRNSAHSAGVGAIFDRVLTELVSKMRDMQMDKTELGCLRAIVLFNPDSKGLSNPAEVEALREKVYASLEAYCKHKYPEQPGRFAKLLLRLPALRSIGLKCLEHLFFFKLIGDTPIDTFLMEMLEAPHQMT

Consider `Cc1cc(=O)[nH]o1`, for which the Potency entry in experiment [1], in experiment [2] and in experiment [3] was “inactive” in each case.
As for `c1ccoc1`, the Potency entry in experiment [1], in experiment [2] and in experiment [3] was “inactive” throughout.
As to `O=C(O)CC(Cl)C(=O)O` (configuration not stated), the Potency result in experiment [1], in experiment [2], in experiment [3] and in experiment [4] was “inactive” in each case.
Consider `CCC(Cl)CCl` (configuration not stated), for which the Potency entry in experiment [1], in experiment [2], in experiment [3] and in experiment [4] was “inactive” each time.
Consider `CCn1cc[n+](C)c1`, for which the Potency entry in experiment [1] was “inactive and 19.8 µM (active)”. The Potency entry in experiment [2] and in experiment [3] was “inactive” each time.
With `CC/C(=N\OC/C=C/Cl)C1=C(O)CC(C2CCOCC2)CC1=O` (configuration not stated), the Potency entry in experiment [1], in experiment [2] and in experiment [3] was “inactive” in each case.
As to `CCCCNP(N)(N)=S`, the Potency entry in experiment [1], in experiment [2] and in experiment [3] was “inactive” each time.
In the case of `Clc1cc(C(Cl)(Cl)Cl)cnc1Cl`, the Potency result in experiment [1], in experiment [2], in experiment [3] and in experiment [4] was “inactive” in each case.
As for `O=C(C(Cl)(Cl)Cl)C(Cl)(Cl)Cl`, the Potency entry in experiment [1], in experiment [2], in experiment [3] and in experiment [4] was “inactive” throughout.
For the compound `Brc1ccc(Oc2ccccc2)cc1`, the Potency entry in experiment [1] and in experiment [3] was “inactive” in each case. For the same compound, in experiment [2], the Potency is 31.7 µM (active) and inactive.
As for `ClP(Cl)(Cl)(Cl)Cl`, the Potency entry in experiment [1], in experiment [2] and in experiment [3] was “inactive” throughout.
Turning to `C=CC(=O)OCCCCO`, the Potency entry in experiment [1] is “inactive”.
With `CN1C(=O)NC(=O)C(C)(C2=CCCCC2)C1=O` (configuration not stated), the Potency entry in experiment [1], in experiment [2], in experiment [3] and in experiment [4] was “inactive” throughout.
Regarding `Cn1cc[n+](C)c1` (tested in a mixture with another compound), the Potency entry in experiment [1], in experiment [2], in experiment [3] and in experiment [4] was “inactive” in each case.
`Nc1ccc([N+](=O)[O-])cc1[N+](=O)[O-]`: the Potency result in experiment [1], in experiment [2] and in experiment [3] was “inactive” throughout.
`CN(N=O)c1ccc([N+](=O)[O-])cc1`: the Potency result in experiment [1], in experiment [2], in experiment [3] and in experiment [4] was “inactive” throughout.
On to `ClC=C(Cl)Cl`, for which the Potency result in experiment [1], in experiment [2] and in experiment [3] was “inactive” each time.
In the case of `ClCCCCBr`, the Potency entry in experiment [1], in experiment [2], in experiment [3] and in experiment [4] was “inactive” in each case.
In the case of `c1ccc(CN2CCNCC2)cc1`, the Potency result in experiment [1], in experiment [2], in experiment [3] and in experiment [4] was “inactive” throughout.
In the case of `CCC(Br)(CC)C(=O)NC(N)=O`, the Potency result in experiment [1], in experiment [2], in experiment [3] and in experiment [4] was “inactive” throughout.
On to `O=[N+]([O-])c1ccccc1CCl`, for which the Potency entry in experiment [1], in experiment [2] and in experiment [3] was “inactive” each time.
With `O=C(CBr)c1ccccc1`, the Potency result in experiment [1], in experiment [2], in experiment [3] and in experiment [4] was “inactive” in each case.
In the case of `CCCCCCCCCCOC(=O)c1ccccc1C(=O)OCCCCCCCCCC`, the Potency entry in experiment [1], in experiment [2] and in experiment [3] was “inactive” each time.
Consider `CCC(COC(=O)c1cc(OC)c(OC)c(OC)c1)(c1ccccc1)N(C)C` (configuration not stated), for which the Potency result in experiment [1] was “inactive”.
In the case of `N#CCc1ccccc1`, the Potency result in experiment [1], in experiment [2], in experiment [3] and in experiment [4] was “inactive” throughout.
As to `C[N+](C)(C)CCCl`, the Potency entry in experiment [1], in experiment [2], in experiment [3] and in experiment [4] was “inactive” throughout.
Turning to `C=CC(C)=O`, the Potency result in experiment [1], in experiment [2] and in experiment [3] was “inactive” in each case.
As to `Nc1nc(N)nc(N)n1`, the Potency result in experiment [1], in experiment [2], in experiment [3] and in experiment [4] was “inactive” in each case.
For the compound `C=CC(=O)OCC(C)C`, the Potency result in experiment [1], in experiment [2] and in experiment [3] was “inactive” in each case.
In the case of `O=C(O)c1ccccc1C(=O)Nc1cccc2ccccc12`, the Potency entry in experiment [1], in experiment [2], in experiment [3] and in experiment [4] was “inactive” each time.
`N#C/C(N)=C(/N)C#N`: the Potency entry in experiment [1], in experiment [2], in experiment [3] and in experiment [4] was “inactive” in each case.
As to `CCCCCC[N+](=O)[O-]`, the Potency entry in experiment [1], in experiment [2] and in experiment [3] was “inactive” each time.
For the compound `Nc1nc(=S)[nH][nH]1`, the Potency entry in experiment [1], in experiment [2], in experiment [3] and in experiment [4] was “inactive” in each case.
For the compound `COC(=O)C(Br)CBr` (configuration not stated), the Potency entry in experiment [1], in experiment [2], in experiment [3] and in experiment [4] was “inactive” throughout.
On to `Cl/C=C\C[N+]12CN3CN(CN(C3)C1)C2`, for which the Potency entry in experiment [1], in experiment [2] and in experiment [3] was “inactive” in each case.
As to `COc1cc(CC(C)N)cc2c1OCO2` (configuration not stated), the Potency result in experiment [1], in experiment [2], in experiment [3], in experiment [4] and in experiment [5] was “inactive” throughout.
`Clc1cc(Cl)c(Cl)c(Cl)c1`: the Potency result in experiment [1], in experiment [2], in experiment [3], in experiment [4] and in experiment [5] was “inactive” in each case.
In the case of `CCN(C)N=O`, the Potency result in experiment [1], in experiment [2], in experiment [3], in experiment [4] and in experiment [5] was “inactive” throughout.
As for `O=C(O)C(F)(F)C(F)(F)C(F)(F)C(F)(F)C(F)(F)C(F)(F)C(F)(F)C(F)(F)C(F)(F)C(F)(F)F`, the Potency in experiment [1] is 11.6 µM (active). The Potency result in experiment [2], in experiment [3], in experiment [4] and in experiment [5] was “inactive” each time.
Consider `NC(=O)C(Cl)(Cl)Cl`, for which the Potency result in experiment [1], in experiment [2], in experiment [3] and in experiment [4] was “inactive” in each case.
For `CC(=O)NC1CCSC1=O` (configuration not stated), the Potency entry in experiment [1], in experiment [2], in experiment [3], in experiment [4] and in experiment [5] was “inactive” throughout.
`Clc1cccc(SC2CCNCC2)n1`: the Potency result in experiment [1], in experiment [2], in experiment [3], in experiment [4] and in experiment [5] was “inactive” throughout.
For `ClCc1ccccc1`, the Potency entry in experiment [1], in experiment [2], in experiment [3], in experiment [4] and in experiment [5] was “inactive” each time.
Consider `C/C=C/C=O`, for which the Potency result in experiment [1], in experiment [2], in experiment [3], in experiment [4] and in experiment [5] was “inactive” throughout.
With `CCCCN=C=O`, the Potency result in experiment [1], in experiment [2], in experiment [3], in experiment [4] and in experiment [5] was “inactive” in each case.
Take `O=[Se]=O`: the Potency result in experiment [1], in experiment [2], in experiment [3], in experiment [4] and in experiment [5] was “inactive” throughout.
For the compound `C=CCN1CC[C@]23c4c5ccc(O)c4O[C@H]2C(=O)CC[C@@]3(O)[C@H]1C5`, the Potency entry in experiment [1], in experiment [2], in experiment [3] and in experiment [4] was “inactive” each time.
